# The whole screen tested about 48,000 compounds, of which about 13,000 (27%) showed an effect of 50% or more. This is one part of the list.
# Tested on: Wolbachia pipientis
# Test: Anti-Wolbachia Cell-Based Screen
# Assay type: functional
# Parameters: scale not given: in the data most compounds retested in dose-response had high values
# Conditions: 5 µM
row,SMILES,Percent Effect [%]
1,CCCOCCN1CCC2(CC1)CC(c1ccccc1)C(=O)N2C (stereo not given),4.457
2,CCS(=O)(=O)N1CCC2(CC1)CN(CC1CCOC1)c1ccccc12.O=C(O)C(F)(F)F (stereo not given),101.7
3,CCc1cn[nH]c1C1CCCN(C(=O)c2noc(C)c2COC)C1 (stereo not given),-6.588
4,CNC(=O)C(C)(C)N1CCC[C@H]1C(=O)NCCN(C)C.Cl,11.97
5,COc1ccccc1OCc1cc(C(=O)N2C[C@@H](C)O[C@@H](C)C2)n[nH]1,-20.33
6,c1cc2c(cc1C1CCCN1Cc1nnnn1C1CC1)OCCO2 (stereo not given),-7.859
7,CCSCc1nc(O)c2nnn(C3CCN(Cc4ccco4)CC3)c2n1,93.96
8,CC(Nc1ncnc2sccc12)c1cnn(C)c1 (stereo not given),-17.23
9,O=C1CCNc2ccccc2CN1Cc1ccco1,99.7
10,Oc1cc(CN2CCC(O)(Cn3ccnc3)CC2)nc2ccc(F)cc12,-18
11,CCc1nnc(C2Cc3ccccc3CN2Cc2cc(C)on2)o1 (stereo not given),6.832
12,COCCC(=O)N1CCC2(CCN(Cc3cccc(F)c3)C2)C1 (stereo not given),0.08604
13,CC(NS(N)(=O)=O)c1ccc(OCc2ccc(F)cc2)cc1 (stereo not given),111.6
14,O=C(O)C(F)(F)F.O=C(O)C(F)(F)F.O=C(O)c1cc2c(nc1N1CCCC1)CCN(C1CCOCC1)CC2,-7.138
15,CC(C)c1ccc(S(=O)(=O)N2CCCC3(CCCN3S(C)(=O)=O)C2)cc1 (stereo not given),108.3
16,CCc1sc(-c2nnc(CNC(C)Cn3cccn3)o2)cc1C (stereo not given),-4.192
17,O=C(CCc1ccc(Br)cc1)NCc1nnc[nH]1,-10.7
18,CC(C)=CCN1C[C@H]2CC[C@@H]1CN(C(=O)CCc1n[nH]c(C)n1)C2,-19.43
19,CCCN(CCC)S(=O)(=O)NCCc1cc(C)ccc1OC,-23
20,Cc1cc(C(=O)NC(C)c2nnn[nH]2)c2ccc(C)c(C)c2n1 (stereo not given),-4.141
21,CN(C)C(C(=O)N1CCN(C(=O)c2ccc[nH]2)CC1)c1ccc(F)cc1 (stereo not given),1.074
22,Cc1cnc(N2CCC3(CCCN(c4ccc(C)nn4)C3)C2)nc1 (stereo not given),-1.521

row,SMILES,Percent Effect [%]
1,CN(C)S(=O)(=O)N1CC(c2nc(-c3ccsc3)no2)C1,-5.352
2,Cc1nonc1NC(=O)c1ccc(F)c(COCC2CC2)c1,-55.79
3,CCn1cc(CN2CCCC(c3[nH]ncc3S(C)(=O)=O)C2)cn1 (stereo not given),1.783
4,COc1cccc(C(=O)NCc2ccccc2S(=O)(=O)N(C)C)c1,16.54
5,CN(C)CCOCC1CN(Cc2cccc(F)c2)Cc2nccn2C1.O=C(O)C(F)(F)F.O=C(O)C(F)(F)F (stereo not given),63.4
6,CC(=O)N(Cc1noc(C2CC2)n1)C1CCN(Cc2nccn2C)C1 (stereo not given),3.362
7,COc1cccc(CN2CCCCCC2c2cccs2)c1OC (stereo not given),128.6
8,CCc1c(C(=O)O)nnn1-c1cc(C)cc(C)c1,90.67
9,Cc1cccc(O[C@H]2COCCN(C3CCOCC3)C2)n1,-0.8542
10,O=C(NCc1ccncc1)c1ccc(Cl)cc1F,1.231
11,Cc1cc(C(=O)N2CCC3(CC(=O)NC3=O)C2)c(-c2ccccc2)o1 (stereo not given),0.657
12,CCn1cc(CN2CCCN(C(=O)c3sccc3C#N)CC2)cn1,-3.745
13,COc1ccc(C)cc1NC(=O)Nc1cnc(N2CCOCC2)nc1,156.3
14,COc1ccc(C(C)NCCC(N)=O)cc1F (stereo not given),53.8
15,Cc1ccnn1-c1ccc(C(=O)N2CCCC(n3ccnc3)C2)cc1 (stereo not given),116.9
16,CCn1cc(C(=O)N2CCCC(c3[nH]ncc3S(C)(=O)=O)C2)cn1 (stereo not given),-1.066
17,CCNC(=O)NC(=O)CN1CCOC(c2ccccc2Cl)C1 (stereo not given),0.5373
18,COC(=O)C(NC(=O)CCOC(C)C)c1cc(F)ccc1F (stereo not given),85.02
19,Cc1ccoc1C(=O)N1CC[C@H]2[C@@H]1CCC(=O)N2c1cccnc1.O=C(O)C(F)(F)F,-7.796
20,CS(=O)(=O)N1CCCC12CCCN(S(=O)(=O)c1ccc(F)c(F)c1)C2 (stereo not given),90.35
21,CCn1nc(C)c(CCNC(=O)c2cccc(NCC(=O)O)c2)c1C,-5.115
22,CCOc1cccc2c1OCC(C(=O)NS(=O)(=O)c1ccc(Cl)s1)=C2,108.5

row,SMILES,Percent Effect [%]
1,CCCOC(=O)N1CCCC(c2nnc(CN3CCOCC3)n2C)C1 (stereo not given),-3.793
2,O=C(NC1CCC1)[C@H]1C[C@@H]2CN(S(=O)(=O)c3ccccc3)C[C@H]1O2,5.233
3,Cc1cc(NCC(C)C)ccc1C(=O)N(C)C,-5.944
4,CC(=O)N(Cc1noc(C2CC2)n1)C1CCN(Cc2cc(C)on2)C1 (stereo not given),124.1
5,CC(=O)N1CCN(CCNS(=O)(=O)c2cc(F)ccc2C)CC1,96.01
6,CC(=O)NCCC(=O)NCc1ccc(Br)cc1Cl,-2.805
7,CC(C)n1cnc2c1C(C(=O)N1CCCC1)N(S(C)(=O)=O)CC2 (stereo not given),-12.38
8,CCn1c(C2CCN(C(=O)c3cc(CC(C)C)no3)CC2)nn(C)c1=O,80.93
9,CN(C)C(=O)N1CCn2cc(CNC(=O)CC3CC3)nc2C1,-12.44
10,CCCNC(=O)Cn1c(C)nn(C(C)(C)C)c1=O,-1.553
11,Cc1nc(-c2cc(C(=O)NC(C)(C(=O)O)C(C)C)co2)cs1 (stereo not given),1.094
12,COCc1nn(C(C)C)c2c1CCN(Cc1ccc(C)s1)C2.O=C(O)C(F)(F)F,2.652
13,O=C(CCCc1ccccn1)N1CCSC2(CCCCC2)C1,-12.36
14,NC(=O)C1CN(C(=O)Nc2ccccc2-c2cccs2)CCO1 (stereo not given),-5.73
15,CCCOC1CCCN(c2nc(CC)nc3c2cnn3C)C1 (stereo not given),107.1
16,Cc1nnc(NC(=O)CN2CCCC(Cn3cncn3)C2)s1 (stereo not given),-2.603
17,CCc1cc(O)nc(C2CCCN2C(=O)c2cc(C)no2)n1 (stereo not given),-6.64
18,Cc1cc(CNC(=O)Cc2cccs2)ccc1S(C)(=O)=O,-11.25
19,CC(C)(O)c1cc(CC2(NCc3ccco3)COC2)no1,-7.158
20,COCCCNc1cc(C(=O)N2CCOCC2)ccc1C,15.11
21,COc1ccc(CCNC(=O)C2CCOC2)c(Cl)c1 (stereo not given),-19.93
22,CCCn1cnnc1CNC(=O)C1COc2cc(OC)ccc2C1 (stereo not given),-15.52

row,SMILES,Percent Effect [%]
1,O=C(NC1CCC1)C1CCC2(CN(C(=O)c3ccno3)C2)O1 (stereo not given),2.059
2,CCN(Cc1cc(F)c(OC)c(Cl)c1)Cc1noc(CC(C)C)n1,-0.0931
3,O=C(Cc1cnc(-c2c(Cl)cccc2Cl)s1)N1CCOCC1,134.1
4,O=C1CC(N(C(=O)c2ccc3[nH]c4c(c3c2)CCCC4)C2CC2)C(=O)N1 (stereo not given),7.465
5,CC(C)=CCN1CCN(C(=O)CSc2ccccn2)[C@H]2CS(=O)(=O)C[C@H]21,6.252
6,CN(Cc1ccco1)C1COC2(CCN(Cc3nccs3)CC2)C1.O=C(O)C(F)(F)F.O=C(O)C(F)(F)F (stereo not given),98.22
7,Cc1nn(C)cc1CN1CCCCCC1c1ccc(Cl)cc1 (stereo not given),98.47
8,Cc1nc(CN2CCCCC2Cn2cccn2)nc2ccccc12 (stereo not given),-7.431
9,Cn1ccc(C(=O)N2CCCC(CNS(C)(=O)=O)C2)cc1=O (stereo not given),-3.744
10,CCOc1ncnc2c1CCN(Cc1cccs1)CC2.O=C(O)C(F)(F)F,-4.6
11,CC1CCCN(CCNC(=O)c2cncnc2C(C)C)C1 (stereo not given),11.51
12,Cl.Cl.Cn1cnc2c(-c3cccnc3)nc(C3CCNCC3)cc21,-57.7
13,CNC(=O)c1ccc(CN(C(=O)c2scnc2C)C2CC2)cc1,4.078
14,CN(C)C(C(=O)NCCSc1ncn[nH]1)c1cccc(F)c1 (stereo not given),-5.881
15,CCCn1cc(C(=O)N2CCCC2(C)c2nc(C)cc(N)n2)cn1 (stereo not given),145.7
16,COCCOc1ccc(NC(=O)C2CCC2)cn1,-0.09217
17,CC(=O)N(Cc1noc(C2CC2)n1)C1CCN(CC(=O)NC2CC2)C1 (stereo not given),124.3
18,CC(C)(O)CCc1cccc(C(=O)N[C@@H](CO)C(N)=O)c1,1.69
19,c1ccc(CCN2CCN(C3CCOC4(CCOCC4)C3)CC2)cc1 (stereo not given),96.21
20,Cc1nn(C)c(N(C)C)c1CNCc1cccc(OCCN(C)C)c1,-12.69
21,N#Cc1cnn(C(=O)COc2ccccc2F)c1N,-3.189
22,Cc1ncsc1C(=O)N1CCn2nc(CN3CCSCC3)cc2C1,-3.157

row,SMILES,Percent Effect [%]
1,N#Cc1ccc(CN2CCc3sccc3C2)c(F)c1,2.911
2,O=C(c1ccncc1)N1CCN(C(=O)c2coc3ccccc23)CC1,-6.895
3,Cn1c2c(ccc1=O)CC(NC(=O)Cc1ccsc1)CC2 (stereo not given),-9.793
4,CCc1n[nH]c(C2CN(C(=O)c3ccnc(C)n3)CCO2)n1 (stereo not given),98.73
5,O=C(c1csc(-c2cccs2)n1)N1CCN2CCCCC2C1 (stereo not given),1.576
6,C1CCN(CCN2CCCCC2C2OCCO2)CC1 (stereo not given),105.6
7,COc1cc2c(cc1-c1nc3c(cnn3C(C)C)[nH]1)OCO2,0.2831
8,O=C(c1cc(F)cc(Cl)c1)N1CCN(CCO)[C@@H]2CS(=O)(=O)C[C@@H]21,-9.741
9,CCNc1ccnc(N2Cc3cnn(Cc4ccc(F)cc4)c3C2)n1,-10.41
10,CCN(CC)C(=O)NCCc1ccn(-c2ccccc2)n1,134.9
11,CCc1nc(CN2CCN(C(=O)C3CCCCC3)CC2)cs1,4.149
12,Cc1cc(NCCS(C)(=O)=O)n2nc(C)cc2n1,-11.18
13,CC(C)c1noc(CS(=O)(=O)CC(=O)NCc2cccs2)n1,-1.009
14,COc1ccc(OCCCN(C)C(=O)C2CCCN2C(N)=O)cc1 (stereo not given),-3.357
15,Cc1cnn(C2CCCN(C(=O)CN(C)c3cnccn3)C2)c1 (stereo not given),6.201
16,CCn1cnnc1C1CCN(C(=O)Cc2ccc(OC)c(F)c2)CC1,-0.6685
17,Cc1nc(CN2CCCCC2CCc2cccs2)co1 (stereo not given),96.55
18,CC(C)(C)OC(=O)N1CC(=O)N(Cc2ccco2)CC(O)C1 (stereo not given),112.7
19,Cc1cc(NC(=O)CCN2CCCCC2Cn2cccn2)no1 (stereo not given),107.3
20,Cn1cc(C(=O)N2CC[C@H](N3CCOCC3)[C@H](CCCO)C2)cn1,-10.44
21,O=C(CN1CCc2ccccc21)NCc1ccc(Cl)cc1,-3.042
22,O=C1CC(c2cccc(O)c2)c2c(c(C(=O)O)cn2-c2ccccc2)N1 (stereo not given),2.755

# — ChEMBL document CHEMBL3988442, “University of Dundee, Small-Polar-MMV Screening Library” (2021)
